Compounds without any hit were thinned out: in the full panel of roughly 83,000, 20% have a hit.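 Results are percent growth after 48 hours of single-concentration exposure. 100 means growth as in untreated cells, lower positive values show inhibition; negative values down to -100 show cell death.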 Calls of active or inactive are those of the source. The calls were made as follows: active = growth percent below 10; inactive = the rest.
Tests used:
Test in all cases: NCI-60 one-dose screen, 48 h (100 = growth as untreated, 0 = no growth, -100 = all killed)
Conditions in all cases: 10 µM unless noted
SK-MEL-2 melanoma = system: SK-MEL-2 melanoma
EKVX NSCLC = system: EKVX NSCLC
SN12C renal = system: SN12C renal
UO-31 renal = system: UO-31 renal
TK-10 renal = system: TK-10 renal
ACHN renal = system: ACHN renal
CAKI-1 renal = system: CAKI-1 renal
A498 renal = system: A498 renal
CCRF-CEM leukemia = system: CCRF-CEM leukemia
MOLT-4 leukemia = system: MOLT-4 leukemia

Measured: growth

COc1ccc(NC(=O)c2ccc(Cl)cc2Cl)cc1
inactive: SK-MEL-2 melanoma 106% | EKVX NSCLC 89.1% | SN12C renal 101% | UO-31 renal 96.5% | TK-10 renal 88.3% | ACHN renal 117% | CAKI-1 renal 95.7% | A498 renal 72.6% | CCRF-CEM leukemia 106% | MOLT-4 leukemia 107%

COC(=O)[C@@H](Cc1c[nH]c2ccccc12)NC[C@@H](O)CN1C(=O)/C(=C\c2cc(OC)c(OC)c(OC)c2)c2ccccc21
inactive: SK-MEL-2 melanoma 58.1% | EKVX NSCLC 85.7% | SN12C renal 73% | UO-31 renal 58.3% | TK-10 renal 101% | ACHN renal 75.5% | CAKI-1 renal 73.1% | A498 renal 69.5% | CCRF-CEM leukemia 20.7%
active: MOLT-4 leukemia 1.92%

O=C(Nc1ccccc1C(F)(F)F)C1=NCCCCN1
inactive: SK-MEL-2 melanoma 104% | EKVX NSCLC 93.1% | SN12C renal 98% | UO-31 renal 86.2% | TK-10 renal 98.8% | ACHN renal 103% | CAKI-1 renal 96.6% | A498 renal 97.1% | CCRF-CEM leukemia 102% | MOLT-4 leukemia 99.2%

CC/C(=C(/c1ccc(Cl)cc1)c1ccc(OCCN2CCCCCC2)cc1)c1ccccc1
inactive: SK-MEL-2 melanoma 98.7% | EKVX NSCLC 85% | SN12C renal 77% | UO-31 renal 61.8% | TK-10 renal 102% | ACHN renal 103% | CAKI-1 renal 85.1% | A498 renal 80.2% | CCRF-CEM leukemia 44.3% | MOLT-4 leukemia 68.8%

CN(C)C(=O)OCc1ccc2c(Cl)cc(Cl)c(O)c2n1
inactive: SK-MEL-2 melanoma 50.1% | EKVX NSCLC 30.5% | SN12C renal 36.6% | UO-31 renal 27.2% | TK-10 renal 64.2% | ACHN renal 27.2% | CAKI-1 renal 18.6% | A498 renal 68% | CCRF-CEM leukemia 23% | MOLT-4 leukemia 22.1%

CCOC(=O)CC1CSC(N/N=C(/C)c2cccc(C(F)(F)F)c2)=N1 (stereo not given)
inactive: SK-MEL-2 melanoma 123% | EKVX NSCLC 89.3% | SN12C renal 103% | UO-31 renal 80.2% | TK-10 renal 95.8% | ACHN renal 106% | CAKI-1 renal 91.6% | A498 renal 97.4% | CCRF-CEM leukemia 104% | MOLT-4 leukemia 95.8%

Clc1ccc2c(NCCCn3cnc4c(N5CCCC5)nc(Cl)nc43)ccnc2c1
inactive: SK-MEL-2 melanoma 89.6% | EKVX NSCLC 96.4% | SN12C renal 94.3% | UO-31 renal 77.4% | TK-10 renal 102% | ACHN renal 91.8% | CAKI-1 renal 90.8% | A498 renal 94.4% | CCRF-CEM leukemia 104% | MOLT-4 leukemia 92.3%

C=C(C)[C@@H]1CC[C@]2(COC(=O)c3cccnc3)CC[C@]3(C)[C@H](CC[C@@H]4[C@@]5(C)CCCN(C(=O)c6cccnc6)C(C)(C)[C@@H]5CC[C@]43C)[C@@H]12
inactive: SK-MEL-2 melanoma 65.3% | EKVX NSCLC 49.6% | SN12C renal 38.1% | UO-31 renal 35.9% | TK-10 renal 51.8% | ACHN renal 29.5% | CAKI-1 renal 32.6% | A498 renal 46.7% | CCRF-CEM leukemia 24.9% | MOLT-4 leukemia 23.6%

CCc1ccc(Cc2cnc(NC(=O)c3cc(C)oc3C)s2)cc1
active: A498 renal 8.18%
inactive: SK-MEL-2 melanoma 59.4% | EKVX NSCLC 39.6% | SN12C renal 45.1% | UO-31 renal 43.6% | TK-10 renal 60.1% | ACHN renal 48.7% | CAKI-1 renal 22.2% | CCRF-CEM leukemia 28.5% | MOLT-4 leukemia 29.2%

CC/C(=C(/c1ccc(Cl)cc1)c1ccc(OCCN2CCCC2)cc1)c1ccccc1
inactive: SK-MEL-2 melanoma 88% | EKVX NSCLC 59.3% | SN12C renal 69.3% | UO-31 renal 66.2% | TK-10 renal 93.5% | ACHN renal 87.9% | CAKI-1 renal 61.6% | A498 renal 79.7% | CCRF-CEM leukemia 36.9% | MOLT-4 leukemia 42.8%

[2H]C([2H])([2H])Oc1c(F)cccc1/C=C/C(=O)/C=C(O)/C=C/c1cccc(F)c1OC([2H])([2H])[2H]
inactive: SK-MEL-2 melanoma 101% | EKVX NSCLC 107% | SN12C renal 93.4% | UO-31 renal 97.8% | TK-10 renal 114% | ACHN renal 104% | CAKI-1 renal 103% | A498 renal 109% | CCRF-CEM leukemia 90.9% | MOLT-4 leukemia 77.7%

CC(C)=CCC[C@](C)(O)C1CC[C@]2(C)[C@@H]1CC[C@@H]1[C@@]3(C)CC/C(=N\OCCC#N)C(C)(C)[C@@H]3CC[C@]12C (stereo not given in full)
inactive: SK-MEL-2 melanoma 100% | EKVX NSCLC 72.4% | SN12C renal 80% | UO-31 renal 60.5% | TK-10 renal 105% | ACHN renal 90.3% | CAKI-1 renal 77.5% | A498 renal 72.8% | CCRF-CEM leukemia 75.8% | MOLT-4 leukemia 77.5%

Clc1nc(N2CCC[N+]3(CC2)CC[N+]2(CCCNCC2)CC3)nc(N2CCC[N+]3(CC2)CC[N+]2(CCCNCC2)CC3)n1 (stereo not given)
inactive: SK-MEL-2 melanoma 106% | EKVX NSCLC 108% | SN12C renal 93.7% | UO-31 renal 97.9% | TK-10 renal 133% | ACHN renal 115% | CAKI-1 renal 65.1% | A498 renal 114% | CCRF-CEM leukemia 96.7% | MOLT-4 leukemia 92.3%

COc1ccc(C2=NN3C(C2)c2cc(Br)ccc2OC3c2ccncc2)cc1 (stereo not given)
inactive: SK-MEL-2 melanoma 97.5% | EKVX NSCLC 83.6% | SN12C renal 83.3% | UO-31 renal 44.6% | TK-10 renal 98.6% | ACHN renal 80.7% | CAKI-1 renal 45.2% | A498 renal 95.6% | CCRF-CEM leukemia 70% | MOLT-4 leukemia 68.5%

CCCN1C2CCC1/C(=C\c1ccc(OC)cc1)C(=O)/C2=C/c1ccc(OC)cc1
inactive: SK-MEL-2 melanoma 72.5% | EKVX NSCLC 77.6% | SN12C renal 75% | UO-31 renal 56.3% | TK-10 renal 85.9% | ACHN renal 81.6% | CAKI-1 renal 74.4% | A498 renal 80% | CCRF-CEM leukemia 67.4% | MOLT-4 leukemia 55%

COc1ccc(S(=O)(=O)N(C)c2oc(-c3ccc(Cl)cc3)nc2C#N)cc1
inactive: SK-MEL-2 melanoma 85% | EKVX NSCLC 86.8% | SN12C renal 88.4% | UO-31 renal 72.2% | TK-10 renal 94.3% | ACHN renal 101% | CAKI-1 renal 75.6% | A498 renal 63.8% | CCRF-CEM leukemia 72.2% | MOLT-4 leukemia 59.4%

O=C(O)c1cc2ccccc2s1
inactive: SK-MEL-2 melanoma 127% | EKVX NSCLC 106% | SN12C renal 106% | UO-31 renal 94.5% | TK-10 renal 123% | ACHN renal 103% | CAKI-1 renal 94.7% | A498 renal 108% | CCRF-CEM leukemia 100% | MOLT-4 leukemia 100%

C=C(CNCCc1ccc(O)cc1)[C@@H]1CC[C@]2(CO)CC[C@]3(C)[C@H](CC[C@@H]4[C@@]5(C)CCC(N)C(C)(C)[C@@H]5CC[C@]43C)[C@@H]12 (stereo not given in full)
active: SK-MEL-2 melanoma -81.4% | EKVX NSCLC -62.8% | SN12C renal -81.7% | UO-31 renal -98.9% | TK-10 renal -84.5% | ACHN renal -71.9% | CAKI-1 renal -81.8% | CCRF-CEM leukemia -26.8% | MOLT-4 leukemia -32.4%
inactive: A498 renal 64.5%

CC(=O)[C@H]1CC[C@]2(C)[C@@H]1CC[C@@H]1[C@@]3(C)C/C(=C/c4cccnc4)C(=O)C(C)(C)[C@@H]3CC[C@]12C
inactive: SK-MEL-2 melanoma 85.3% | EKVX NSCLC 85.1% | SN12C renal 75.6% | UO-31 renal 78.2% | TK-10 renal 162% | ACHN renal 87.3% | CAKI-1 renal 72.5% | A498 renal 100% | CCRF-CEM leukemia 31.7% | MOLT-4 leukemia 20.3%

CCN(CC)CCCNC(=O)c1c2c(n3ccccc13)C(=O)c1ncccc1C2=O
inactive: CAKI-1 renal 11.8%
active: SK-MEL-2 melanoma -55.3% | EKVX NSCLC -84.5% | SN12C renal -56% | UO-31 renal -19.8% | TK-10 renal -0.124% | ACHN renal -34.5% | A498 renal -73% | CCRF-CEM leukemia -36.2% | MOLT-4 leukemia -40.6%

— PubChem BioAssay (NCI)
